Over roughly 25,000 sequences, “ln(normalized median fluorescence intensity)” has its median near 9.7; the highest 2% begin near 11. The entries come from a sample that favours the highest values as a whole.
These sequences were tested on PfAP2-HC AP2 domain (GST-tagged) (assay: gcPBM binding intensity (ln(normalized median fluorescence intensity)); higher = stronger DNA binding).
Outline: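 The highest Masliner-normalised natural-log median intensity across replicate spots of either probe orientation is reported as binding intensity. GST-tagged P. falciparum DNA-binding domains expressed in E. coli were applied for 1 h to an Agilent 4 × 180k array of primer-extended double-stranded 36-bp intergenic genomic probes plus negative controls, and bound protein was detected with Alexa488 anti-GST antibody and scanned at 488 nm.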

Sequence | gcPBM binding intensity (ln)
TTATATGTATATATAGTGCAGAACAAAAGATTATAT [GTGCAC_site9599] | 9.7
TATATATAACTTTATTGTACAAAATATTATGTATTC [XGTACX_site981] | 9.66
TAAGAAAAATATATATGTACACATATATATATATAT [XGTACX_site8542] | 9.61
GAAGTATTATTAAAGCTGCACTTTTCTAAAATAAAC [GTGCAC_site9429] | 9.5
TATATAGGTATATATACACACAACGGTTATAAATAT [CACACA_site4759] | 9.94
AATCCTTACAGACACACACACACGAATAAATAAAAA [CACACA_site480] | 10.6
ATTTCACAGAGACACACACACAATATATTTCCTTTT [CACACA_site7773] | 10.3
AAAAAAAAAAAAAAAACACACACATACACCCAAAAA [CACACA_site7910] | 10.5
AATACTAAAACCCATACACACACATATATATAGTAC [CACACA_site9041] | 11
AAAAAAACACACACATATATATATATATATATATAT [GTGCAC_negctrl_site498] | 10.3
AAATTTATGAACCTAGTGCAGAAATTAAAAAGATGA [GTGCAC_site9396] | 9.54
TTTGTGTGTGCGTGTGCATGTTGTTTTTTTCTATAA [TGCATGCA_site17] | 11.7
GTGTACAGACACAAAATATATACATATATATATATA [CACACA_negctrl_site1796] | 9.51
AACTTTGAGACATAGTGTACTTACACAATCTTAATA [XGTACX_site3712] | 9.63
TTATATATATATGTATGTACTTATAACTTTTATTAG [XGTACX_site3190] | 9.6
ATAATCCTTAGACACACACACACACGAATAAATAAA [CACACA_site6364] | 11.3
TAAACACCCATATAAACACACATACATACATACATA [CACACA_site5383] | 10.4
AAAATCACAAAACACACACACACAAAAAAAAAAAAA [CACACA_site1443] | 10.5
ATTTTTTTTTTTTTTTTTTTTTTTTGGAGAAAGAGA [CACACA_negctrl_site1119] | 8.98
AGAGTATATAAAGTAACACACAATAAAATAAAATAA [CACACA_site2328] | 10.3
AAAATACATAAACACACACACACACCGATATATATA [CACACA_site9186] | 11.6
ATTATGCACGGACACACACACACACCCCTAAAAAAT [CACACA_site5426] | 11.4
TTCACTAATAAATACGCACACATATACAGATATATA [CACACA_site4887] | 9.94

Sequence | gcPBM binding intensity (ln)
AAAAATGAATTATTTTGTACATATATATATATATAT [XGTACX_site3410] | 9.74
CATATACAGAAACACACACACACATAAATAAATATA [CACACA_site1343] | 11
TATATATACATATACACACACACACCGATATATATA [CACACA_site8706] | 10.5
AAAAAAAAAAAAATGTGTACATACATATATTTATAT [XGTACX_site3076] | 9.74
CAAGCACACGGACACACACACACACGCGCACGCACA [CACACA_site6307] | 11.3
ATATGTTACAGACACACACACACATAAAAAAACAAA [CACACA_site3248] | 11.1
AAGATTTGAAAAAATACACACAATAAAAAAATAAAA [CACACA_site3281] | 10.1
ATAGTATAACAGCAATGTACACATATTTGTGTATAT [XGTACX_site7899] | 10
AAAAAAAATAAACACACACACATACCCATAAATATA [CACACA_site5980] | 10.4
AAAAAAAAAAAAAACACACACATATATATATATATA [CACACA_site1891] | 10.4
CAATCAAATAGACACACACACACCTAAACATAAAAG [CACACA_site7322] | 11.1
TTATCATTTTAATGGTGTACTCAATAAAAACTTTAA [XGTACX_site4595] | 9.13
AAAACATACCTATATACACACATATAAATATAAATA [CACACA_site6956] | 10.1
AATAAATTTAGACACACACACACATATAAATAAATA [CACACA_site6531] | 11.1
AAGAAATAAATACATACACACATATATATATATATA [CACACA_site3362] | 10.3
CCCCCCCACGAACACACACACATACATACCACATAT [CACACA_site7149] | 11
ATGTATGGAAATTTTACACACAAGAGTAGTTTAAAA [CACACA_site1710] | 9.9
AATATAATATATATTAGTACATATATATATATATAT [XGTACX_site870] | 9.58
CACTAAAATAAACACACACACACACCGATATATATA [CACACA_site9379] | 10.8
TTTAAATCGTTAAAAACACACAAAAAAAATCAATTA [CACACA_site2519] | 9.59
ATTCAATAAACGTATTGTACAAAAGAACGATATATT [XGTACX_site2533] | 9.78
AGAAAGAAAGAATACACACACACATATATATATATC [CACACA_site3744] | 11.5
TAAATATATAAATACACACAAACATACATATATATA [CACACA_site4050] | 10.1

Sequence | gcPBM binding intensity (ln)
CAATATTTTCATAGATGTACTTTGGACTTATTATAT [XGTACX_site4849] | 9.6
AAAGAAAAAAAAAACACACACACACGCATTCAATAT [CACACA_site6169] | 10.7
AAAAAAAAAATACATACACACACACCCACCCATATA [CACACA_site9187] | 10.5
TTTGGCTAGTTAGGCCGTACATGTAAATAATATATA [XGTACX_site1138] | 9.47
TTTCATTTCACAGACACACACACACCCTATATTTCC [CACACA_site3906] | 11.2
TTTTTTTTTATAGCTAAACACACATAAGAATATATG [CACACA_site8282] | 9.61
AATGAACAGACGAGCACACACACACCCATATATATA [CACACA_site1018] | 10.9
ATAAATATTGGGTGCACACACATAATATATATATAT [CACACA_site2272] | 10.2
CATACACCCAGACACACACACATATATATATATATA [CACACA_site634] | 10.4
AATGGCAAAATAGGCACACACACATATACATATATA [CACACA_site1058] | 10.9
TATGTGAATATAATCACACACAATACGGAAACCCAC [CACACA_site2725] | 9.99
TATAATTTAACGACATGTACATATAAAAAAATATTT [XGTACX_site2395] | 9.75
GACAATAAAAAGAAAAGTACATATATAAATTAACCA [XGTACX_site7858] | 9.65
ACTTGACACGGACACACACACATATATAAAAAAAAA [CACACA_site4576] | 10.5
AACGATTTACATCACTGTACTAATGATATACCTCAT [XGTACX_site7463] | 9.85
AAAAAAAAAAAAAACACACACATACAGACAAAAATG [CACACA_site83] | 11.5
TACAAACACCCATATACACACAAAAAAAAAATAAAA [CACACA_site5421] | 9.94
TTAAAAAAAAGACACACACACATACACATATTTATA [CACACA_site7535] | 11.2
TACAGATACAGATACACACACACACCGAAATAAATA [CACACA_site4865] | 11
TACACGCAGAAACACACACACACACCCATATATATA [CACACA_site637] | 11.4
AATGTACCCACACCCACACACAAACAAATATATATA [CACACA_site2751] | 10.2
AATAACCACGGACACACACACATATATATATATATA [CACACA_site5873] | 10.9
AATAGTAAAAGATATACACACACCAAAAAATATAAT [CACACA_site5293] | 10.3

Sequence | gcPBM binding intensity (ln)
TTAAAATATACATAAACACACACAAAACGTTTAAGA [CACACA_site8267] | 10.4
AAAAAAAAAAAAAACACACACACAAGAGTATATAAA [CACACA_site6580] | 11.1
TAAAAAGGAAAACACACACACACATATATATATATA [CACACA_site3588] | 11.4
AAAACAAACGGACACACACACATATATATATATATA [CACACA_site5924] | 10.5
ATTTCATACAGACACACACACAAACAAACATATATA [CACACA_site979] | 11.2
TATACACCCAGACACACACACACACCCAAAAAAAAA [CACACA_site497] | 10.9
AACACGCGCAGACACACACACACACCCACATATATA [CACACA_site2205] | 10.6
TATATATATATATATACACACATACAGATATATATT [CACACA_site4629] | 9.88
TAAAAAAAAAAAAATACACACACACCGATATATATA [CACACA_site8498] | 10.7
TATATATATATATATACACACATATATATATTTATA [CACACA_site627] | 10.2
ATATATCCAAATAGATTACATATATATATATAGATA [TGCATGCA_negctrl_site277] | 9.5
ACAGTATATTAAAAAATACACACGTATTATATCTAC [CACACA_site2640] | 9.83
ATATAAGAAAAGCACACACACACAAAAAAAAAAAAA [CACACA_site2827] | 11.1
AAAAAAGAATAGCACACACACATATATAAATATAAA [CACACA_site4518] | 10.5
AAAACTTTTAGTTATACACACAACATAGAAAATATT [CACACA_site6287] | 9.84
GTAAGTTTGAATACACGTACAAATTTATTAAAGTCC [XGTACX_site6722] | 9.72
TATTAATTTTTTTTTTTTTTTTTTTTTTTTTTTTTT [CACACA_negctrl_site1329] | 9.26
AGGAAGGAAATAAATCAACACACATATATTATATAT [CACACA_site8678] | 9.87
CACTTAAAAAGCTAACGTACAAATACACATATATAA [XGTACX_site1851] | 9.66
TACATGAATAAACTTACACACACCCATGCATACATA [CACACA_site97] | 10.4
AAGGTGGAAACAATTACACACACACTAATAAAAAAA [CACACA_site9051] | 10.8

Source: the supplement of paper PMC11417369
